From PubChem BioAssay AID1986 (Sanford-Burnham Center for Chemical Genomics, 2009)
Several values for one entry are separate records, joined by “and”; a condition that tells them apart may be missing. Identical values can stand only once. Among all 290,000 compounds or so, about 890 (0.31%) were called active. The sample holds actives, similar compounds and a random draw of the others, so the mix is not that of the screen. Cut-off read from the data, not from the text of the source: active = inhibition mostly above about 52% (no sharp cut-off); inactive = mostly below about 76%. Some compounds were tested as several samples or in several runs, with calls that do not always agree.

Experiment: cell-free HIV fusion peptide-binding blockers – biochemical, uHTS, fluorescence dequenching, primary screen (AID 1986)
Details: 30 min, stronger effect = higher value
[1] = measured here: repeat confirmation average inhibition, at 18.6 µM

Compound | inhibition (at 20 µM) | inhibition [1] [%]
Cc1cc(C)c(N=Cc2c(O)n(-c3nccs3)c(=O)c3ccccc23)c(C)c1 | 0.6% (inactive) | 
O=C1/C(=C/C=C/c2ccccc2)Oc2c1ccc(O)c2CN1CCN(CCO)CC1 | 128% (inactive) | 
O=[N+]([O-])c1nn(-c2ccc3c(c2)OCCO3)n(O)c1=NCc1ccccc1Cl | 1.5% (inactive) | 
Cn1c(CC(=O)Nc2ccc(Cl)cc2)nnc1SCC(=O)N1CCOCC1 | -1% (inactive) | 
Cc1cc(/C=C2/C(=N)N3C(=NC2=O)SN=C3S(C)(=O)=O)c(C)n1-c1ccccc1F | 60.2% (active) | 
COc1cc(/C=C2\SC(=Nc3ccc(O)cc3)NC2=O)cc(OC)c1O | -2.7% (inactive) | 
Cc1cc(-n2nc3ccccc3n2)c(O)c([N+](=O)[O-])c1 | 0.3% (inactive) | 
CC(C)OC(=O)CSc1nc(C(C)C)nc2ccccc12 | 1.3% (inactive) | 
O=C(NCc1ccc(OC(F)(F)F)cc1)C1CC(c2cccc(F)c2)=NO1 (stereo not given) | 0.2% (inactive) | 
CN(C)c1cccc(C(=O)NNC(=S)NC2CC3CCC2C3)c1 (stereo not given) | -1.9% (inactive) | 
COC(=O)c1ccc2c(c1)C(C)(C)C(/C=C/c1ccccc1O)=[N+]2C | 143% (inactive) | 
CCOc1ccc2nc(NC(=O)CSc3ccc(Cl)cc3)sc2c1 | -1.6% (inactive) | 
COc1ccc(/C=C2\SC(=Nc3ccccc3OC)NC2=O)cc1 | 7.1% (inactive) | 
Cc1ccc(C(=O)NCC(c2ccc(F)cc2)N2CCOCC2)cc1 (stereo not given) | -1.6% (inactive) | 
Cc1c(N2C(=O)/C(=C/c3ccccc3)SC2=S)c(=O)n(-c2ccccc2)n1C | -4.2% (inactive) | 
COCCCNC(=O)c1ccc(CS(=O)(=O)c2cccc(C(F)(F)F)c2)o1 | -1.7% (inactive) | 
O=C(Nc1ccc(N2CCOCC2)cc1)C1(S(=O)(=O)c2ccccc2)CC1 | -1.1% (inactive) | 
O=C(Nc1cccc(-c2cn3ccccc3n2)c1)c1cnccn1 | -0.3% (inactive) | 
CC(=O)Nc1ccc(C(=O)OCC(=O)c2ccc(C)c([N+](=O)[O-])c2)cc1 | 0.2% (inactive) | 
CCOc1cc(/C=C2\C(=O)ON=C2c2ccccc2)ccc1OC | 0.3% (inactive) | 
COC(=O)CCSCC(=O)Nc1ccc(S(=O)(=O)N2CCOCC2)cc1OC | 0.8% (inactive) | 
Cc1cccn2c(=O)c(C=Nc3ccccc3)c(NCCO)nc12 | 0.3% (inactive) | 
O=C1/C(=C/c2ccco2)Oc2c1ccc(O)c2CN1CCCCC1 | 58.1% (active) | 
CCN(CC)S(=O)(=O)c1ccc(O)c(C(=O)OCC(=O)Nc2ccc(OC(F)(F)F)cc2)c1 | -1.8% (inactive) | 

Compound | inhibition (at 20 µM) | inhibition [1] [%]
COc1ccc(CC(NC(C)=O)C(=O)N2CCN(C(=O)N(C(C)C)C(C)C)CC2)cc1 (stereo not given) | -0.1% (inactive) | 
Oc1oc(-c2ccccc2Br)nc1C=Nc1ccc(Br)cn1 | -0.2% (inactive) | 
Cc1ccc(/C=C(\C#N)C(=O)NC(C)c2ccccc2)o1 (stereo not given) | 0.2% (inactive) | 
CCCCCC(=O)NC(=S)Nc1ccc2oc(=O)ccc2c1 | -0.3% (inactive) | 
Cc1cccc2cc(C(c3nnnn3Cc3ccc4c(c3)OCO4)N3CCCC3)c(=O)[nH]c12 (stereo not given) | -1.7% (inactive) | 
C=CCNCCCCOc1ccccc1-c1ccccc1 | -2% (inactive) | 
COc1ccc(/C=C2\C(=O)NC(=S)N2C(=O)c2ccc(F)cc2)cc1 | 70.6% (active) | 59.8
CCOc1ccc2nc(SCC(=O)c3ccc(C)s3)sc2c1 | 0% (inactive) | 
COc1ccc(C)cc1S(=O)(=O)N1CCN(c2ccccc2)CC1 | -0.9% (inactive) | 
Cc1cc(C)c(NC(=O)CSc2nc3ncc(Cl)cc3[nH]2)c(C)c1 | 2.2% (inactive) | 
Cc1c2cc(O)c(=O)cc-2oc2cc(O)c(O)cc12 | 150% (inactive) and 61.1% (active) | 
COC(=O)N=Nc1c(O)[nH]c2ccc(Br)cc12 | -0.3% (inactive) | 
N#C/C(=C\c1ccc(-c2ccc(C(=O)O)cc2)o1)C(=O)NCC1CCCO1 (stereo not given) | 11.9% (inactive) | 
O=C(O)C(Cc1ccccc1)n1cccc1 (stereo not given) | 1.2% (inactive) | 
C[n+]1ccc(/C=C/c2c[nH]c3ccc(F)cc23)cc1 | 77.8% (active) | 85.8
Cc1ccc2c(c1)C1C=CCC1C(C(=O)O)N2 (stereo not given) | 62.4% (active) | 
CCC(C(=O)OCCOCCN(CC)CC)c1ccccc1 (stereo not given) | -1.7% (inactive) | 
O=C(CCCCCN1C(=O)c2ccccc2C1=O)Nc1ccc(C(=O)O)cc1 | -1% (inactive) | 
COc1ccccc1N=C1NC(=O)/C(=C/c2ccc(N(C)C)cc2)S1 | 52.4% (active) | 
Cc1cc2oc(=O)cc(-c3cc4ccccc4o3)c2cc1O | 21% (inactive) | 
CC(C)(C)c1ccc(OC(=O)N2CCOCC2)cc1 | 1.1% (inactive) | 
Cn1cccc1/C=C1\SC(=S)N(NC(=O)c2ccccc2Cl)C1=O | 22.1% (inactive) | 
COc1ccc(NC(=O)CSc2nnc(C)c3ccccc23)cc1 | 0.4% (inactive) | 
Cc1cc2c(ncn2Cc2ccccc2)c(NS(C)(=O)=O)c1C | -1% (inactive) | 
